Experimental data as given in the supplement of paper PMC7156485.

These compounds were tested on HCC1569 (assay: H1.0 immunofluorescence intensity relative to DMSO (% of DMSO); higher = stronger H1.0 induction, active = 140 or more). Conditions: concentration: 10 µM; 24 h.
In short: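 After 24 h at 37 °C with compounds at 10 µM, in triplicate, HCC1569 and TDF cells were fixed with 3.7% formaldehyde. Immunostaining used a rabbit anti-H1.0 antibody and an AlexaFluor 647 secondary, with DAPI, and six fields per well were imaged at ×10. H1.0 nuclear intensity or cell number is presented as percent of the plate control, from the median of replicates, with HCC1569 values smoothed for positional effects.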
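Note: TDF is a line of transformed human dermal fibroblasts of mesenchymal origin.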

H1.0 immunofluorescence intensity, active:
COc1ccc(/C=C\c2cc(OC)c(OC)c(OC)c2)cc1O [2-methoxy-5-[(Z)-2-(3,4,5-trimethoxyphenyl)ethenyl]phenol] 162

H1.0 immunofluorescence intensity, inactive:
COC(=O)C1=C(C)NC(C)=C([N+](=O)[O-])C1c1ccccc1C(F)(F)F (racemic) 98
CC1=C(C)C(=O)C(CCCCC#CCCCC#CCO)=C(C)C1=O [Docebenone] 110
CN(C)c1nc(N)c(C(=O)N=C(N)N)nc1Cl.Cl [5-(N,N-Dimethyl)amiloride hydrochloride] 103
Cc1cnc(-c2cnc(NCCNc3ccc(C#N)cn3)nc2-c2ccc(Cl)cc2Cl)[nH]1 112
CC(C)(CCCCCCCCCCC(C)(C)CC(=O)O)CC(=O)O [3,3,14,14-tetramethylhexadecanedioic acid] 93.7
CC(=O)NCCc1ccc(O)c(O)c1 [N-Acetyldopamine monohydrate] 91.4
N#CC(=Cc1ccc(O)cc1)C(N)=C(C#N)C#N 110
Cl.Oc1ccc(C2CNCCc3c2cc(O)c(O)c3Cl)cc1 (stereo unspecified) [Fenoldopam.HCl] 121
CCCCCCCCC=CCCCCCCCC(N)=O [9,10-Octadecenoamide] 102
COc1c2ccoc2cc2oc(C)cc(=O)c12 [Visnagin] 82.3
O=c1ccc2ccc(O)c(O)c2o1 [7,8-dihydroxy-2H-chromen-2-one] 91
CCN(CC)CCOC(=O)C1(C2CCCCC2)CCCCC1.Cl [Dicyclomine hydrochloride] 93.1
CCn1cc(C(=O)O)c(=O)c2ccc(C)nc21 [Nalidixic acid] 86.1
Cc1scc2c1N(C(=O)CN1CCN(C)CC1)c1ccccc1NC2=O.Cl.Cl [Telenzepine.2HCl] 103
OCC1OC(n2cnc3c(Nc4ccccc4)ncnc32)C(O)C1O (stereo unspecified) [N6-Phenyladenosine] 104
